# Bioassay records: PubChem BioAssay, National Center for Advancing Translational Sciences (NCATS)
# Compounds with a hit are over-represented: about 2.8% of the library has one in this group of screens.
# POLI inh – qHTS for Inhibitors of Polymerase Iota; DNA polymerase iota (Homo sapiens), Q9UNA4; Pol iota fluorescent replication assay, 10 min; Potency, µM (doses to about 115 µM), without a hit: top-dose activity, negative = inhibition, hits mostly inhibitors; 390,000 compounds, 1% hits; AID 588590, 2011; also: potency is read from the fitted curve at half-maximal effect
#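 Pol iota at 10 nM preincubated 15 min with compounds at room temperature; reaction started with fluorescent substrate, 50 nM final. Fluorescence read kinetically at 0 and 10 min; buffer-only wells as negative control.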
# Pol kappa inh-1 – qHTS for Inhibitors of Polymerase Kappa; purified Pol kappa, fluorescent DNA synthesis assay, 10 min; DNA polymerase kappa (Homo sapiens), Q9UBT6; Potency, µM (titrated, usually from 107 µM), inactives show top-dose activity, negative = inhibition, hits mostly inhibitors; 400,000 compounds, 0.53% hits; also: potency is read from the fitted curve at half-maximal effect; % is scaled to controls: 0 for no effect and ±100 for the full control effect
#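 Inhibition of 10 nM Pol kappa is measured by a fluorescent read-out at 0 and 10 min following addition of 50 nM substrate (final), with a 15-min room-temperature compound preincubation.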
# Pol eta inh-1 – qHTS for Inhibitors of Polymerase Eta; DNA polymerase eta (Homo sapiens), Q9Y253; recombinant Pol eta, fluorescent DNA replication assay; Potency, µM (highest dose often 114 µM), for inactives: at the top dose activity change, negative = inhibition, actives largely listed as inhibitors; 390,000 compounds, 1.2% hits; AID 588591, 2011; also: potency is read from the fitted curve at half-maximal effect; % is scaled to controls: 0 for no effect and ±100 for the full control effect
#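 Pol eta (10 nM) was preincubated with compounds for 15 min at room temperature, after which fluorescent replication substrate (50 nM final) was added to start the reaction. Fluorescence was read kinetically at 0 and 10 min.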
# POLB inh – qHTS Assay for Inhibitors of DNA Polymerase Beta; P06746; Pol beta primer extension/strand displacement, fluorescence kinetic; Potency, µM (highest dose often 114 µM), inactives show at the highest dose activity change, negative = inhibition, usual class: inhibitors; 340,000 compounds, 1.3% hits; AID 485314, 2010; also: potency is read from the fitted curve at half-maximal effect; % is scaled to controls: 0 for no effect and ±100 for the full control effect
#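 Human Pol beta at 10 nM; strand-displacement substrate 50 nM final. Compound exposure 15 min at room temperature before start, reaction 10 min at room temperature.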
# WRN inhibitor – qHTS for Inhibitors of WRN Helicase. Bifunctional 3'-5' exonuclease/ATP-dependent helicase WRN (Homo sapiens), Q14191. WRN helicase unwinding, fluorescent forked duplex, kinetic. Potency, µM (highest dose often 114 µM), without a hit: top-dose activity change, negative = inhibition, most hits filed as inhibitors. 360,000 compounds, 0.46% hits. AID 651768, 2012; also: potency is read from the fitted curve at half-maximal effect; % is scaled to controls: 0 for no effect and ±100 for the full control effect; nearly all actives have a fitted effect of over 55% in size
# Target sequence (Q14191 whole entry, looked up): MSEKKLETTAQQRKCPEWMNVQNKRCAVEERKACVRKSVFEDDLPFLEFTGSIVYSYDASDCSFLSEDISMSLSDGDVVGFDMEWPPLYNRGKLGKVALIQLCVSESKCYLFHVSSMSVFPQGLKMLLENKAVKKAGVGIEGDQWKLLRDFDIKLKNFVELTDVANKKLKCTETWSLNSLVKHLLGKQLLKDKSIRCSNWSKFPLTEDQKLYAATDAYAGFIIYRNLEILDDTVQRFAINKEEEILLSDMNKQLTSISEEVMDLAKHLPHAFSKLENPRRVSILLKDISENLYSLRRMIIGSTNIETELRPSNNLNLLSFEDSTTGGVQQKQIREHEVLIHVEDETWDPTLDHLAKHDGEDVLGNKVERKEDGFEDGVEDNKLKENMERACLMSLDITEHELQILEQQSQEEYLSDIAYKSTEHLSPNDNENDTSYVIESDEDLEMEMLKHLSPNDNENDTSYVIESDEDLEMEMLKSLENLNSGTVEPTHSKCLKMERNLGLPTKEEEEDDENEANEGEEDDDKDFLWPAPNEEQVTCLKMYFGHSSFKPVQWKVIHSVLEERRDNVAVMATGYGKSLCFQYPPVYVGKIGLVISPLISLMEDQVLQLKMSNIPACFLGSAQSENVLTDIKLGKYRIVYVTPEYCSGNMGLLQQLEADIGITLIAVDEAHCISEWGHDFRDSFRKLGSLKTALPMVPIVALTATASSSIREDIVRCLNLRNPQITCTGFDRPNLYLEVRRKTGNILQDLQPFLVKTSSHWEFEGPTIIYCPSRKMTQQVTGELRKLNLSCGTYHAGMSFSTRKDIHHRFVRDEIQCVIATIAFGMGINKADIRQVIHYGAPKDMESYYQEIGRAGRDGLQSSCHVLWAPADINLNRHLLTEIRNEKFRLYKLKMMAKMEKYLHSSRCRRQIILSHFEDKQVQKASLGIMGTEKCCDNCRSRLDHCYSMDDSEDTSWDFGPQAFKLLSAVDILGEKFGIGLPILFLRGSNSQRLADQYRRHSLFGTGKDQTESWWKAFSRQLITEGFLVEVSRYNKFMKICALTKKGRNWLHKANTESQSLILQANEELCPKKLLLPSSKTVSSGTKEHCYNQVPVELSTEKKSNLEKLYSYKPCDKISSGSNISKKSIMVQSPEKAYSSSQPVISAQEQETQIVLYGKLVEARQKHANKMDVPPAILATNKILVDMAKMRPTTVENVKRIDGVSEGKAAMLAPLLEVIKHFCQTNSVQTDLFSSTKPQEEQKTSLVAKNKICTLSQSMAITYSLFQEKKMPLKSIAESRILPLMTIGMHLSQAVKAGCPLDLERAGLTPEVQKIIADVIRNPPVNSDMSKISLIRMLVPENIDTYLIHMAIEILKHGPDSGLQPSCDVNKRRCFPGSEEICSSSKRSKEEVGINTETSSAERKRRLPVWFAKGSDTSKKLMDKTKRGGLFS
#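 Enzyme (20 nM final) and test compound sit together 15 min at room temperature before substrate addition. Substrate is a single-forked duplex oligonucleotide (100 nM) labelled with fluorophore and quencher, with 2 mM ATP; helicase unwinding raises red fluorescence, read kinetically.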
# PI5P4Ka inh – qHTS for Inhibitors of phosphatidylinositol 5-phosphate 4-kinase (PI5P4K); max response, %; Phosphatidylinositol 5-phosphate 4-kinase type-2 alpha (Homo sapiens), P48426; 330,000 compounds, 1.2% hits; AID 652105, 2013; PI5P4Kalpha enzyme, ADP-Glo luminescence, 60 min; stronger effect = lower value; active = max response of -50% or lower; inconclusive = between -30% and -50%; inactive = -30% or higher; also: value at the top dose of about 77 µM; % is scaled to controls: 0 for no effect and ±100 for the full control effect
#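 ADP-Glo luminescence end-point read after a 60 min room-temperature kinase reaction of PI5P4Kalpha plus substrate, initiated with ATP at 5 microM final. Buffer: 0.038 M HEPES pH 7.4, EGTA, 0.1% CHAPS, 5% DMSO.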
# TbPGK inh – qHTS for inhibitors of Phosphogylcerate Kinase: Hit Validation Screen. shares compounds with Pol kappa inh-1. TbPGK coupled GAPDH assay, Kinase-Glo luminescence. Potency, µM (titrated, usually from 57.5 µM), for the others: top-dose activity change, negative = inhibition, hits mostly inhibitors. 500 compounds, 79% hits. AID 686980, 2013; also: potency is read from the fitted curve at half-maximal effect; % is scaled to controls: 0 for no effect and ±100 for the full control effect; nearly all actives have a fitted effect of over 65% in size
# POLI cherry-pick – qHTS for Inhibitors of Polymerase Iota: Confirmatory Assay for Cherry-picked Compounds; shares compounds with Pol kappa inh-1; 1,500 compounds, 77% hits; Potency, µM, most hits filed as inhibitors; AID 720496, 2013; Pol iota primer extension, TAMRA/BHQ fluorescence; also: potency is read from the fitted curve at half-maximal effect
# GALK confirm – Confirmation Assay for Inhibitors of Human Galactokinase (GALK) | shares compounds with Pol eta inh-1 | purified GALK, Kinase-Glo ATP depletion luminescence | Potency, µM (series often up to 115 µM), for the others: top-dose activity, negative = inhibition, most hits filed as inhibitors | 150 compounds, 70% hits
# Redox cycling – Confirmatory Assay for Inhibitors of Human Galactokinase (GALK): Phenol-HRP redox assay counterscreen | shares compounds with Pol eta inh-1 | Phenol red-HRP H2O2 redox cycling, absorbance 600 nm | Potency, µM (highest dose often 115 µM), without a hit: top-dose activity change, negative = H2O2 signal, actives largely listed as inhibitors | 150 compounds, 40% hits | AID 2035, 2009
# HEK293 viability – Secondary Assay for Inhibitors of Human Galactokinase (GALK): HEK-293 Cell Viability Assay. HEK-293 viability, ATP luminescence (CellTiter-Glo), 24/48 h. Potency, µM (top dose mostly 46.1 µM), inactives show top-dose activity change, negative = cytotoxicity, most hits filed as inhibitors. shares compounds with Pol eta inh-1. AID 2547, 2010. 170 compounds, 10% hits; also: potency is read from the fitted curve at half-maximal effect; % is scaled to controls: 0 for no effect and ±100 for the full control effect
# Pol kappa inh-2 – qHTS for Inhibitors of Polymerase Kappa: Confirmatory Assay for Cherry-picked Compounds. shares compounds with Pol eta inh-1. purified Pol-kappa, fluorescent strand-displacement substrate. Potency, µM, most hits filed as inhibitors. 920 compounds, 76% hits. AID 720501, 2013; also: potency is read from the fitted curve at half-maximal effect
# Pol eta inh-2 – qHTS for Inhibitors of Polymerase Eta: Confirmatory Assay for Cherry-picked Compounds; shares compounds with Pol eta inh-1; Pol eta primer extension, TAMRA/BHQ fluorescence, 10 min; Potency, µM, usual class: inhibitors; 2,600 compounds, 64% hits; AID 720502, 2013; also: potency is read from the fitted curve at half-maximal effect
# * marks the source's active call; other numbers are inactive results; u = inconclusive; x = no result shown; ! = repeats disagree; [ ] = remark or other dose. Unless noted, calls follow the shape of the dose curve; as a rule, active = well fitted curve in the direction sought with a large enough effect; inconclusive = small, poorly fitted or top-dose-only effect, or another doubt; inactive = no such curve, though single readings can be large; an effect the other way counts as inactive or inconclusive.
SMILES,POLI inh,Pol kappa inh-1,Pol eta inh-1,POLB inh,WRN inhibitor,PI5P4Ka inh,POLI cherry-pick,Pol eta inh-2,others
Cc1cc(C)n2nc(C(=O)N/N=C/c3c4ccccc4cc4ccccc34)nc2n1,-1.2%,-15.8%,u,u,u,-11.5,67*,u,
CSc1snnc1-c1ccccc1,18.3%,-8.3%,-3.8%,0.6%,-4.2%,0.6,x,x,
COc1cc2c(C#N)c(N3CCCC3)nc(N)c2c(N)n1,8.91µM*!,u,22.4µM*,u,u,-22.3,37.7*,23.9*,
Cc1ccccc1C1=C/C(=C(\SS/C(C(=O)c2ccc(OCC(=O)O)c(Cl)c2Cl)=C2\C=C(c3ccccc3C)SS2)C(=O)c2ccc(OCC(=O)O)c(Cl)c2Cl)SS1,u,79.4µM*,14.1µM*,x,22.4µM*,-98.1*,37.7*,23.9*,Pol kappa inh-2=16.8*
CC1(C)CC(=O)C2=C(C1)NC(Nc1nc3ccccc3o1)=NC2c1ccccc1Cl (stereo unspecified),23.6%,5.4%,x,x,x,x,x,x,HEK293 viability=-8.8%
Cc1cc(/C=C(\C#N)C(=O)Nc2ccccc2)c(C)n1-c1cccnc1,64.5%,-7.6%,-5.4%,-25.8%,-10.3%[57.1 µM],-3.8,x,x,
COc1cc(/C=N/NC(=O)c2ccncc2)c([N+](=O)[O-])cc1OC,u,1.0%,-14.0%,2.6%,-1.9%,2.3,x,x,
Cc1[nH]c2ccccc2c1CC#N,9.8%,-12.4%,-12.3%,19.3%,-6.1%,8.9,x,x,
Cc1ccc(-n2nc3c(=O)n(C(C)C(=O)NCc4ccccc4C)nc(C)c3c2C)cc1 (stereo unspecified),-25.5%,-10.0%,89.1µM*,44.7µM*,x,x,75.2*,u,Pol kappa inh-2=67*
CC1CN(C(=O)N2CCC(C(=O)NCCCc3ccccc3)CC2)c2cc(Cl)ccc2O1 (stereo unspecified),34.1%,-15.4%,-18.6%,2.0%,x,x,x,x,
CCN(CC)c1ccc(C(=C2C=CC(=[N+](CC)CC)C=C2)c2ccc(N(CC)CC)cc2)cc1,2.4%,6.1%,-17.3%,x,-12.8%,-72.9*,x,x,TbPGK inh=16.3µM*
COc1cccc(/C=N/NC(=O)c2cc3cc([N+](=O)[O-])ccc3s2)c1O,14.1µM*,-22.4%,3.55µM*,3.55µM*,35.5µM*,-19.6,x,47.8*,TbPGK inh=2.91µM*
O=c1[nH]c(=O)c2nc3c4ccccc4c4ccccc4c3nc2[nH]1,86.9%,-25.0%,28.2µM*,u,u,11.9,18.9*,x,Pol kappa inh-2=9.47*
CNc1nnc(-c2cc3cc(Cl)ccc3oc2=O)s1,-2.2%,-12.9%,-9.5%,u,-24.8%,-0.8,x,x,
COc1ccccc1CCNC(=O)c1cc(-c2ccncc2)nc2ccc(Br)cc12,42.2%,-26.4%,44.7µM*,-13.9%,-1.9%[11.6 µM],u,u,x,
O=C(NCc1ccccc1)C(c1cc2ccccc2o1)n1c(=O)c(-c2ccccc2)nc2ccccc21 (stereo unspecified),x,x,x,x,-4.9%,-2.5,x,x,
COc1cc2c(cc1OC)C(=O)C(Br)CC2 (stereo unspecified),x,x,20µM*,x,50.1µM*,-50.6*,67*,u,
O=C1C(SCCO)=C(SCCO)C(=O)c2ccccc21,1.12µM*!,u,15.8µM*,5.5%[57.1 µM],79.4µM*,-106.7*,23.8*,23.9*,GALK confirm=18.8µM*;Redox cycling=10.6µM*;HEK293 viability=u
Cc1nc2ccccc2c(=O)n1/N=C/c1ccc(O)c(O)c1O,u,u,2.82µM*,1.58µM*,2.99µM*,-86.1*,1.68*,2.69*,
Cc1ccc(C(=O)CSc2nc(C)cc(=O)[nH]2)cc1,2.1%,-0.4%,-7.5%,6.6%,-10.6%,0.5,x,x,
Cc1cccc(OCCCSc2nc(-c3ccc(C(C)(C)C)cc3)nc3cc(=O)[nH]n23)c1C,u,-17.0%,x,-23.9%,x,x,x,x,
CN(CCc1ccccc1)C1CCCN(S(=O)(=O)N(C)C)C1 (stereo unspecified),34.6%,-4.4%,u,-30.0%,0.9%,2.0,x,x,
COCCn1c(N)c(Sc2ccccc2[N+](=O)[O-])c(=O)[nH]c1=O,14.0%,12.2%,0.2%,-0.2%,-1.7%,0.9,x,x,
Cc1cccc(-n2nnnc2S(C)(=O)=O)c1,u,-8.2%[60.1 µM],5.2%,-1.4%,x,x,x,x,
COc1cc(/C=C2\C(=O)NN(c3ccccc3)C2=O)cc([N+](=O)[O-])c1O,12.6µM*,u,12.6µM*,12.6µM*,u,-69.7*,37.7*,26.9*,
CN(C)c1ccc(/C=C/c2ccnc3ccccc23)cc1O,14.6%,4.5%,x,x,x,x,x,x,
Cc1ccc(S(=O)(=O)Nc2ccccc2)cc1[N+](=O)[O-],11.2%,-11.3%,u,x,5.0%,0.0,x,x,
